# Inconclusive results are not listed. Calls of active or inactive are those of the source. Rule for the calls, unless noted: active = hit-call score of the fitted dose curve at least 0.9, where 1 is the maximum; inconclusive = response in the unintended direction; inactive = score below 0.9.
# Tests used:
# [1] = TOX21_p53_BLA_p2_viability: Viability Assessment in the Tox21 HCT-116 p53 Agonism Beta-lactamase Assay, Phase 2 (AID 2283591);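 note: compound exposure lasted 16 h at 37 °C; actives lower the ATP signal meaning cytotoxicity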
# How it was run: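 HCT-116 p53-bla cells (4000/well) rested 5 h at 37C, then received compounds in DMSO (217-fold dilution) for 16 h at 37C, 5% CO2. After the CCF4 read, CellTiter-Glo was added; ATP luminescence was read after 30 min at room temperature.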
# [2] = target: Cellular tumor antigen p53 (Homo sapiens) (UniProt P04637); assay: TOX21_p53_BLA_p2_ratio: Tox21 HCT-116 p53 Agonism Beta-lactamase Assay, Ratio, Phase 2 (AID 2283592)
# Chain of Cellular tumor antigen p53 (Homo sapiens) (P04637 whole entry, looked up): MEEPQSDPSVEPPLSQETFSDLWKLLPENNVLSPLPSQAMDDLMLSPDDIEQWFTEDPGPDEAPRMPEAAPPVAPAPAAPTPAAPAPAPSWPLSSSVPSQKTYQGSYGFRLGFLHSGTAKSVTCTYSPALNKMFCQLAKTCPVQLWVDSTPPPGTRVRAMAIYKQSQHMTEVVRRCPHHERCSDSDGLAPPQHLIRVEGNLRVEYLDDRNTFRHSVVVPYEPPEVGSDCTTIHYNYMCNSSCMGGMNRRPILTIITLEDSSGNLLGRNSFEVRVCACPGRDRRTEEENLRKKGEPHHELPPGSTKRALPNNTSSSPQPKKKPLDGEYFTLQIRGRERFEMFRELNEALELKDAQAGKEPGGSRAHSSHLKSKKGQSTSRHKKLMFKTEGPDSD
# How it was run: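 HCT-116 cells with p53-responsive beta-lactamase reporter, 4000 cells/well, preincubated 5 h, then compound in DMSO (217-fold dilution) for 16 h at 37C. CCF4-AM substrate 2 h at room temperature; 460/530 nm emission ratio fitted upward versus DMSO.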
# [3] = TOX21_p53_BLA_p3_viability: Viability Assessment in the Tox21 HCT-116 p53 Agonism Beta-lactamase Assay, Phase 3 (AID 2283593);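 note: cells exposed to compound for 16 h before reading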
# How it was run: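 HCT-116 cells (4000/well) rested 5 h at 37C, then got DMSO compounds by pin tool (217-fold dilution) for 16 h at 37C, 5% CO2. After the bla read, CellTiter-Glo was added and luminescence read at 30 min, room temperature.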
# [4] = target: Cellular tumor antigen p53 (Homo sapiens) (UniProt P04637); assay: TOX21_p53_BLA_p3_ratio: Tox21 HCT-116 p53 Agonism Beta-lactamase Assay, Ratio, Phase 3 (AID 2283596)
# How it was run: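 HCT116 p53-bla cells (4000/well) given compound in DMSO (217-fold dilution) after 5 h, incubated 16 h at 37C. CCF4-AM substrate 2 h at room temperature; 460/530 nm emission ratio, gain fitted against DMSO.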
# [5] = TOX21_p53_BLA_p4_viability: Viability Assessment in the Tox21 HCT-116 p53 Agonism Beta-lactamase Assay, Phase 4 (AID 2283597);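 note: hits lower the luminescence signal meaning cytotoxicity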
# How it was run: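 HCT-116 p53-bla cells, 4000/well, dosed after 5 h attachment and incubated 16 h at 37 °C, 5% CO2. Viability from CellTiter-Glo ATP luminescence after 30 min at room temperature, taken after the beta-lactamase read; loss of signal indicates cytotoxicity.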
# [6] = target: Cellular tumor antigen p53 (Homo sapiens) (UniProt P04637); assay: TOX21_p53_BLA_p5_ratio: Tox21 HCT-116 p53 Agonism Beta-lactamase Assay, Ratio, Phase 5 (AID 2283599)
# How it was run: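 HCT-116 cells carrying a p53-inducible beta-lactamase reporter were seeded at 4000 cells/well and dosed after 5 h with compound in DMSO (217-fold dilution). After 16 h at 37C, CCF4-AM substrate was added for 2 h, and the 460/530 nm emission ratio was scored as gain-of-signal versus DMSO.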
# [7] = TOX21_p53_BLA_p5_viability: Viability Assessment in the Tox21 HCT-116 p53 Agonism Beta-lactamase Assay, Phase 5 (AID 2283600)
# How it was run: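 HCT-116 p53 beta-lactamase reporter cells, 4000/well, were exposed to compound (pin transfer, 217-fold dilution) for 16 hours at 37C. Cellular ATP was read by CellTiter-Glo luminescence after 30 min at room temperature.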
# [8] = target: Cellular tumor antigen p53 (Homo sapiens) (UniProt P04637); assay: TOX21_p53_BLA_p4_ratio: Tox21 HCT-116 p53 Agonism Beta-lactamase Assay, Ratio, Phase 4 (AID 2283601)
# How it was run: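 HCT116 cells carrying an inducible beta-lactamase reporter were plated at 4000 cells/well, rested 5 h, then exposed to compounds in DMSO (217-fold dilution) for 16 h at 37C. CCF4-AM substrate was loaded 2 h at room temperature; 460/530 nm emission ratio scored gain-of-signal versus DMSO.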
# [9] = tested on: Thyroperoxidase (TPO), gene 54314; assay: CCTE_Simmons_AUR_rTPO: CCTE's Amplex UltraRed Assay for Thyroperoxidase (TPO) Inhibition, Simmons Lab (AID 2283662);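 note: potency for loss of signal meaning inhibition of peroxidase activity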
# How it was run: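 Rat thyroid microsomes (5 ug protein) were incubated with test compound (8 concentrations, 5 nM–87.5 uM final, 0.5% DMSO), 25 uM Amplex UltraRed and 300 uM H2O2 in 200 mM phosphate buffer for 30 min at 37C in the dark; fluorescence read at 544/590 nm.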
# [10] = target: Luciferin 4-monooxygenase (Photinus pyralis) (UniProt P08659); assay: CCTE_Simmons_QuantiLum_inhib_2: CCTE's Firefly Luciferase Inhibition Assay, Simmons Lab (AID 2283767)
# Chain of Luciferin 4-monooxygenase (Photinus pyralis) (P08659 whole entry, looked up): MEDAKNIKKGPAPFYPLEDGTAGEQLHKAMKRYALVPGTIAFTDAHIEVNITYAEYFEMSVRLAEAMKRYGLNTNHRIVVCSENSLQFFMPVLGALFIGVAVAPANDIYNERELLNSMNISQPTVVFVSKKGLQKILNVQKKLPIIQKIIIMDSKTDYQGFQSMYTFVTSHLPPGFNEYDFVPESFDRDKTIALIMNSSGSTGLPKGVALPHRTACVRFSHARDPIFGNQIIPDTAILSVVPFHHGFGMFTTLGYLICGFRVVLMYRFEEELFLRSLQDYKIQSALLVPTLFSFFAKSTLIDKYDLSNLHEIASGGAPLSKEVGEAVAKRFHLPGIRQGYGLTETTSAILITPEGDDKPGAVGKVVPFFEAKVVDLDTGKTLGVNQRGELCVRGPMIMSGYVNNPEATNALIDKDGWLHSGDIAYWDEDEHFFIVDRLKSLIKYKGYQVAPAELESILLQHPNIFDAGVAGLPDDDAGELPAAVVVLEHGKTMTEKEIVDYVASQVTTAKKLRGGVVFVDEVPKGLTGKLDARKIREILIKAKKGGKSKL
# How it was run: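 Counter-screen for nonspecific enzyme inhibition: purified firefly luciferase incubated 30 min at 37C with chemicals up to 87.5 uM final, then luminescence measured after luciferin/dATP injection; activity fitted against DMSO baseline.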
# [11] = CCTE_Harrill_HTTr_Viability_MCF7: CCTE's 6-hour Cell Viability Assessment for the High-Throughput Transcriptomics (HTTr) Platform, in MCF-7 cells cultured in DMEM + 10% fetal bovine serum, Harrill Lab (AID 2284010; active = hit-call score of the fitted dose curve at least 0.9, where 1 is the maximum; inactive = score below 0.9)
# How it was run: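 Viability measured through PI dye exclusion by high-content imaging at 6 h post-dosing.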
# [12] = CCTE_Harrill_HTTr_Apoptosis_MCF7: CCTE's 6-hour Apoptosis Assessment for the High-Throughput Transcriptomics (HTTr) Platform, in MCF-7 cells cultured in DMEM + 10% fetal bovine serum, Harrill Lab (AID 2284011; active = hit-call score of the fitted dose curve at least 0.9, where 1 is the maximum; inactive = score below 0.9)
# How it was run: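 MCF-7 cells in DMEM + 10% FBS exposed 6 h to chemicals over an eight-point dilution series. Caspase-3/7 activation imaged by high-content CellEvent Green staining; fitted bidirectionally versus DMSO.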
# [13] = CCTE_Harrill_HTTr_CellCount_MCF7: CCTE's Cell Proliferation Assessment for the High-Throughput Transcriptomics (HTTr) Platform, Harrill Lab (AID 2284012);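 note: count of Hoechst-stained nuclei per well by high-content imaging in MCF-7 cells; intended direction is loss of nuclei count meaning fewer cells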
# How it was run: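 Nuclei counting (Hoechst, high content imaging) in MCF-7 after a 6 h treatment at eight concentrations. Activity fitted bidirectionally, DMSO as negative control.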
smiles,measurement,setting,value
O=C(O)c1ccc(-n2nc(-c3ccccc3O)nc2-c2ccccc2O)cc1,outcome,[1],inactive
same,outcome,[2],inactive
same,outcome,[3],inactive
same,outcome,[4],inactive
same,outcome,[5],inactive
same,outcome,[6],inactive
same,outcome,[7],inactive
same,outcome,[8],inactive
COc1cc(C=C2CCCC(=Cc3ccc(O)c(OC)c3)C2=O)ccc1O,AC50,[1],15.2 µM (active)
same,outcome,[2],inactive
same,AC50,[3],15.5 µM (active)
same,outcome,[4],inactive
same,AC50,[5],27.8 µM (active)
same,AC50,[6],11.5 µM (active)
same,AC50,[7],17 µM (active)
same,outcome,[8],inactive
O=C(Nc1ncc([N+](=O)[O-])s1)c1cccs1,outcome,[1],inactive
same,AC50,[2],25 µM (active)
same,AC50,[3],8.44 µM (active)
same,outcome,[4],inactive
same,AC50,[5],13.4 µM (active)
same,outcome,[6],inactive
same,outcome,[7],inactive
same,outcome,[8],inactive
Cc1onc(-c2c(F)cccc2Cl)c1C(=O)N[C@@H]1C(=O)N2[C@@H]1SC(C)(C)[C@@H]2C(=O)O,outcome,[1],inactive
same,outcome,[2],inactive
same,outcome,[3],inactive
same,outcome,[4],inactive
same,outcome,[5],inactive
same,outcome,[6],inactive
same,outcome,[7],inactive
same,outcome,[8],inactive
C=CCNC1=C2C[C@@H](C)C[C@H](OC)[C@H](O)[C@@H](C)/C=C(\C)[C@H](OC(N)=O)[C@@H](OC)/C=C\C=C(/C)C(=O)NC(=CC1=O)C2=O,outcome,[1],inactive
same,AC50,[2],0.189 µM (active)
same,outcome,[3],inactive
same,AC50,[4],0.19 µM (active)
same,outcome,[5],inactive
same,AC50,[6],0.183 µM (active)
same,outcome,[7],inactive
same,AC50,[8],0.147 µM (active)
O=C(CCS)OCC(COC(=O)CCS)(COC(=O)CCS)COC(=O)CCS,outcome,[1],inactive
same,outcome,[2],inactive
same,outcome,[3],inactive
same,AC50,[4],15.7 µM (active)
same,outcome,[5],inactive
same,outcome,[6],inactive
same,outcome,[7],inactive
same,outcome,[8],inactive
O=C(O)c1cc(Cl)cc(Cl)c1,outcome,[1],inactive
same,outcome,[2],inactive
same,outcome,[3],inactive
same,outcome,[4],inactive
same,outcome,[5],inactive
same,outcome,[6],inactive
same,outcome,[7],inactive
same,outcome,[8],inactive
CCN1/C(=C/C=C/c2sc3ccccc3[n+]2CC)Sc2ccccc21,outcome,[1],inactive
same,AC50,[2],9.06 µM (active)
same,AC50,[3],4.58 µM (active)
same,AC50,[4],23.5 µM (active)
same,AC50,[5],20 µM (active)
same,AC50,[6],11.5 µM (active)
same,outcome,[7],inactive
same,AC50,[8],12.9 µM (active)
Cc1c(N(C)CS(=O)(=O)O)c(=O)n(-c2ccccc2)n1C,AC50,[9],8.64 µM (active)
same,outcome,[10],inactive
same,outcome,[11],inactive
same,outcome,[12],inactive
same,outcome,[13],inactive
